Results from PubChem BioAssay (NCATS).
Inconclusive results are not listed. Activity calls are given as the source filed them. Unless noted, calls follow the shape of the dose curve; as a rule, active = well fitted curve in the direction sought with a large enough effect; inconclusive = small, poorly fitted or top-dose-only effect, or another doubt; inactive = no such curve, though single readings can be large; an effect the other way counts as inactive or inconclusive.

Key:
[1] = qHTS for Inhibitors of Plasmodium falciparum (GB4) proliferation (AID 504315); also: nearly all actives have a fitted effect of over 50% in size
In short: (§1)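 Parasite growth measured as SYBR Green DNA fluorescence (ex 485, em 535 nm) after overnight lysis following 72 h culture at 37 °C, 0.3% parasitemia, 2.5% hematocrit. Values normalized against DMSO and 0.29 uM artemisinin controls, with plate-stack correction.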

[2] = qHTS for Inhibitors of Plasmodium falciparum (CP250) proliferation (AID 504320)
In short: as §1

[3] = target: Atrial natriuretic peptide receptor 1 (Homo sapiens) (UniProt P16066); assay: Natriuretic polypeptide receptor (hNpr1) antagonism - Pilot CMLD screen (AID 1347052; calls by dose curve;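 also: HEK293 cells with hNpr1 stimulated by hNppA peptide at 0.1 nM; cGMP level read as GloSensor luciferase luminescence after agonist stimulation; series mostly up to about 9.2 µM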)
Sequence of Atrial natriuretic peptide receptor 1 (Homo sapiens) (P16066 whole entry, looked up): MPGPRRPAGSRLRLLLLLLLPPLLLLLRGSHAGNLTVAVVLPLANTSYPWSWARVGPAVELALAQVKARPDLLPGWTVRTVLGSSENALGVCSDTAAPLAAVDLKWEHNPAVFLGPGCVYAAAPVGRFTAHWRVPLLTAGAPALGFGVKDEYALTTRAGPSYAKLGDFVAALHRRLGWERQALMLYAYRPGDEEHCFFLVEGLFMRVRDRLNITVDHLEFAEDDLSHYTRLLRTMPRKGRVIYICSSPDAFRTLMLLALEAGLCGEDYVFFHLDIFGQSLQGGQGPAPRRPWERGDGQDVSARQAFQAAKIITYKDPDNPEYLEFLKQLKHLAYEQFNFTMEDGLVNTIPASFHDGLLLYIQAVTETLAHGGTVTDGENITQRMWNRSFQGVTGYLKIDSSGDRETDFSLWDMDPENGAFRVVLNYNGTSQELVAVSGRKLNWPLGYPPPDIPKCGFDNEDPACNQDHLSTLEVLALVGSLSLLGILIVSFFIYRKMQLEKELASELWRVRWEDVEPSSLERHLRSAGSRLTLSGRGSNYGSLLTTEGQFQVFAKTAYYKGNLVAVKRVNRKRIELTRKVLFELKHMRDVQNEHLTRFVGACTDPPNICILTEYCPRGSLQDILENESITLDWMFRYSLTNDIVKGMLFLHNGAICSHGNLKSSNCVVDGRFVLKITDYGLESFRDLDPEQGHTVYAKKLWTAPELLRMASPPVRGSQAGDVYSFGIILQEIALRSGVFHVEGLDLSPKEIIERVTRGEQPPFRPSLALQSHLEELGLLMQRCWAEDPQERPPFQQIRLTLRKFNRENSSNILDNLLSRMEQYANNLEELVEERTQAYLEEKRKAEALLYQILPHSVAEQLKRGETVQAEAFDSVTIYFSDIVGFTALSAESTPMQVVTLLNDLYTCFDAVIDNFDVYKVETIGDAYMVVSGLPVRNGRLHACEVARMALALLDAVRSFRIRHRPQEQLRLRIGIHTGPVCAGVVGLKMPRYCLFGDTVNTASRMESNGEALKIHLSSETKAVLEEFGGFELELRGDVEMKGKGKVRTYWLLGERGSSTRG

[4] = qHTS for Inhibitors of Plasmodium falciparum (HB3) proliferation (AID 504318); also: nearly all actives have a fitted effect of over 60% in size
In short: as §1

Measured: Potency

CC12C=C(C=Cc3ccc(F)cc3)C(C)(C1)C(c1ccc(F)cc1)CC2=O (configuration not stated)
inactive: [1] | [2] | [3]

COCC=CC1=CC2=CC(=O)C(C)(OC(=O)c3cnc4ccccc4n3)C(=O)C2=CN1CCc1c[nH]c2ccccc12 (configuration not stated)
inactive: [1] | [4] | [2] | [3]

COC(=O)CCC(=O)OC1(C)C(=O)C=C2C=C(C3CC3)OC=C2C1=O (configuration not stated)
inactive: [1] | [4] | [2] | [3]

COc1cccc(-c2coc3ccc(Br)cc3c2=O)c1
inactive: [1] | [4] | [2] | [3]

COc1ccc([C@]23Cc4cc(OC)c(OC)cc4[C@H](O2)c2c(cc(C)oc2=O)O3)cc1
inactive: [1] | [4] | [2] | [3]

C[C@@H]1C=CCC(=O)N2[C@H](CC(=O)N[C@@H]1c1ccccc1)C[C@@H](C)[C@@H]2c1ccccc1
inactive: [1] | [4] | [2] | [3]

FC(F)(F)c1ccc(-c2nc(-c3ccccc3)oc2Nc2ccc3ccccc3c2)cc1
inactive: [1] | [4] | [2] | [3]

CC1=CC[C@@H](C)O[C@@]2(C1)C(=O)N(Cc1ccc(F)cc1)c1ccccc12
inactive: [1] | [2] | [3]

O=C(NC(CC1=CCCCC1)c1ccc2ccccc2c1)C(F)(F)F (configuration not stated)
inactive: [1] | [4] | [2] | [3]

C[C@H]1C=CCC(=O)N[C@@H](c2ccc3ccccc3c2)[C@@H](C)C=CCC(=O)N[C@@H]1c1ccc2ccccc2c1
inactive: [1] | [4] | [2] | [3]

COC1=C[C@@H](C(=O)N[C@H]2CCCC[C@H]2NC(C)=O)[C@]2(C)Cc3ccccc3[C@H]2CC1=O
inactive: [1] | [2] | [3]

CC12C=C(C=CCCc3ccco3)C(C)(C1)[C@H](CCc1ccco1)CC2=O (some centres not stated)
inactive: [1] | [2] | [3]

CC(=O)OC[C@H]1O[C@H](CC=NO[C@@H](C)CN2CCCc3nc(C)c(C)cc32)C=C[C@@H]1OC(C)=O
inactive: [1] | [4] | [2] | [3]

COc1ccc(C=CNC(=O)Cc2ccc(OC)c(OC)c2)cc1
inactive: [1] | [4] | [2] | [3]
